Results reported in PubChem BioAssay.
“And” between values parts separate entries of the source, which are not always exact repeats. Equal values may be shown once. A number with no mark means an inactive call. The source made the active and inactive calls.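 The calls were made as follows: active = inhibition at or above 50% relative to wild type and mutant plate controls; inactive = inhibition below 50%.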

Assay: inhibitors of Chlamydomonas gravitaxis, primary screen, whole organism, Chlamydomonas reinhardtii, WT vs cilia-less mutant, absorbance, 96-well (AID 463189);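 also: 0% = wild type cc124 cells in DMSO and 100% = ciliumless bld1 mutant cells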
Settings: OD600 absorbance, 2 days, at 10 µM, active compounds read high

Row | Compound | inhibition
1 | Nc1nc2c(nc(Br)n2C2OC3COP(=O)(O)O[C@@H]3C2O)c(=O)[nH]1 (stereo not given in full) | 2.8%
2 | CC(=O)c1ccc(S(=O)(=O)NC(=O)NC2CCCCC2)cc1 | -5.49%
3 | NC(Cc1cccc(-c2ccccc2CP(=O)(O)O)c1)C(=O)O (stereo not given) | -2%
4 | CC(C)[C@@H](CO)Nc1nc(Nc2cccc(Cl)c2)c2ncn(C(C)C)c2n1 | -2.67%
5 | CCCN1C[C@H](CSC)C[C@@H]2c3cccc4[nH]cc(c34)C[C@H]21 | 5.65%
6 | Cc1ccc([N+](=O)[O-])cc1S(=O)(=O)N(C)C | -11.4%
7 | N#CC(=C(\N)Sc1ccccc1N)/C(C#N)=C(/N)Sc1ccccc1N | 13.7%
8 | CCNC(=O)[C@H]1O[C@@H](n2cnc3c(N)nc(NCCc4ccc(CCC(=O)O)cc4)nc32)C(O)[C@H]1O (stereo not given in full) | 3.28%
9 | C=CCN1CCc2c(cc(O)c(O)c2Cl)C(c2ccccc2)C1 (stereo not given) | -7.02%
10 | C=C[C@H]1CN2CCC1C[C@@H]2[C@@H](O)c1ccnc2ccc(OC)cc12 (stereo not given in full) | 5.44%
11 | COc1ccc2c(c1)CCC1C2CC[C@@]2(C)C1CC[C@@H]2NCCCCCCN1C(=O)C=CC1=O (stereo not given in full) | 1.37%
12 | NCCCC(N)(C(=O)O)C(F)F (stereo not given) | 3.03%
13 | Cc1cccc(/C=C/c2ccccc2)n1 | 27.5%
14 | C=C(C)C1CC=C(C(=O)O)CC1 (stereo not given) | 1.75%
15 | O=C(O)CCC(C(=O)O)N1C(=O)c2ccccc2C1=O (stereo not given) | 0.124%
16 | CCn1c(=O)[nH]c2cc(Cl)c(Cl)cc21 | 1.13%
17 | COc1cccc(OC)c1OCCNCC1CSc2ccccc2O1 (stereo not given) | 10.3%
18 | NC(=O)c1cc[n+](CC2=C(C(=O)O)N3C(=O)[C@@H](NC(=O)[C@@H](c4ccccc4)S(=O)(=O)[O-])[C@H]3SC2)cc1 | -6.94%
19 | COc1cc(CC(=O)O)ccc1O | -2.57%
20 | CCn1cc(C(=O)O)c(=O)c2cc(F)c(N3CCNC(C)C3)c(F)c21 (stereo not given) | 3.51%

Row | Compound | inhibition
21 | O=c1ccc2c(OCCCCc3ccccc3)c3ccoc3cc2o1 | 10.5%
22 | NC(=S)c1ccc[n+]([C@@H]2O[C@@H](COP(=O)([O-])OP(=O)(O)OC[C@H]3O[C@@H](n4cnc5c(N)ncnc54)C(OP(=O)(O)O)[C@H]3O)C(O)C2O)c1 (stereo not given in full) | 6.21%
23 | CCCC(=O)NCCc1c2n(c3ccc(OC)cc13)CCCc1ccccc1-2 | 5.19%
24 | O=C(OCCN1CCCCC1)c1c[nH]c2ccccc12 | 5.42%
25 | COc1[nH]c2ccc(F)cc2c1C(=O)OCC1CCN(CCNS(C)(=O)=O)CC1 | -12.7%
26 | COc1ccc2[nH]cc(CCNC(C)=O)c2c1 | 13.5%
27 | CN(Cc1cnc2nc(N)nc(N)c2n1)c1ccc(C(=O)N[C@@H](CCC(=O)O)C(=O)O)cc1 | -2.7%
28 | O=c1c2ccccc2nc2n1CCc1c-2[nH]c2ccccc12 | 2.73%
29 | CC1=C(C(=O)O)N2C(=O)[C@@H](NC(=O)C(N)c3ccccc3)[C@H]2SC1 (stereo not given in full) | -0.964%
30 | CC(=O)[C@]1(O)Cc2c(O)c3c(c(O)c2[C@@H](O[C@H]2C[C@H](N)[C@H](O)[C@H](C)O2)C1)C(=O)c1ccccc1C3=O | -16.2%
31 | O=Nc1ccc2oc(=O)ccc2c1 | -9.21%
32 | NC1CCN(c2cccc(Cl)n2)CC1 | -3.28%
33 | CNC(=O)[C@H]1O[C@@H](n2cnc3c(NCc4ccc(N)cc4)ncnc32)C(O)[C@H]1O (stereo not given in full) | -1.61%
34 | CC(C)NC[C@H](O)c1ccc(O)c(O)c1 | 8.51%
35 | CC(=O)/C(C)=N/O | 1.74%
36 | C[N+](C)(C)CCCCCC[N+](C)(C)C | 5.27% and -2.94%
37 | CCCOC(=O)c1c(-c2ccccc2)nc(CC)c(C(=O)SCC)c1CCC | 10.6%
38 | CCCCCCCCCCCCCCCC(=O)NCC(COP(=O)([O-])OCC[N+](C)(C)C)OCC (stereo not given) | -1.73%
39 | O=C1C(SCCO)=C(SCCO)C(=O)c2ccccc21 | 152% (active)
40 | O=C1O/C(=C/Br)CCC1c1cccc2ccccc12 (stereo not given) | -0.58%
